Laboratory results from PubChem BioAssay (EPA / NIEHS).
Results filed as inconclusive are left out. The source made the active and inactive calls. The calls were made as follows, unless noted: active = hit-call score of the fitted dose curve at least 0.9, where 1 is the maximum; inconclusive = response in the unintended direction; inactive = score below 0.9.

Tests used:
[1] = ATG_TCF_b_cat_CIS: Attagene CIS-FACTORIAL HepG2 Assay for human T-Cell-Factor with beta-catenin (TCF/b-cat) (AID 2282965; active = hit-call score of the fitted dose curve at least 0.9, where 1 is the maximum; inactive = score below 0.9); conditions: HepG2 TCF/beta-catenin cis-reporter transcription, actives raise or lower the signal
Summary of the method: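 HepG2, transient MRTU transfection, cis-element-driven reporters (endogenous TFs). 24 h compound exposure. Readout: reporter mRNA by RT-PCR + 6-FAM primer extension, HpaI digest, capillary electrophoresis. Gain/loss fit vs DMSO baseline.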

[2] = ATG_TAL_CIS: Attagene CIS-FACTORIAL HepG2 Assay for human TAL Basal Promoter (AID 2282966; active = hit-call score of the fitted dose curve at least 0.9, where 1 is the maximum; inactive = score below 0.9;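 also: background control endpoint measuring basal TAL promoter reporter mRNA not a specific factor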); conditions: HepG2 Attagene cis-factorial TAL promoter reporter; actives raise or lower the signal
Summary of the method: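 In this cell-based multiplex, HepG2 liver cells bearing cis-promoter reporter constructs are dosed for 24 hours. Total RNA is reverse-transcribed and amplified, labelled fragments are sized by capillary electrophoresis, and signal changes are fitted bidirectionally versus DMSO.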

[3] = ATG_TGFb_CIS: Attagene CIS-FACTORIAL HepG2 Assay for human Transforming Growth Factor (TGF) (AID 2282967; active = hit-call score of the fitted dose curve at least 0.9, where 1 is the maximum; inactive = score below 0.9); conditions: HepG2 Attagene CIS TGFb reporter, mRNA transcription; actives raise or lower the signal
Summary of the method: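 Bidirectional fitting relative to DMSO gave the endpoint. Underlying data: reporter mRNA from HepG2 cells carrying transiently transfected cis-regulated reporter constructs, harvested 24 h after dosing and analyzed by RT-PCR and capillary electrophoresis.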

[4] = molecular target: Nuclear receptor subfamily 1 group I member 3 (Homo sapiens) (UniProt Q14994); assay: ATG_CAR_TRANS: Attagene TRANS-FACTORIAL HepG2 Assay for human Constitutive Androstane Receptor (CAR) (AID 2282969); conditions: HepG2 Attagene TRANS-FACTORIAL CAR reporter;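 also: activators raise reporter mRNA above DMSO so AC50 marks induction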
Summary of the method: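 HepG2 cells transiently transfected with GAL4-UAS reporter units; TRANS format reads activity of exogenous chimeric NR-Gal4 protein. After 24 h dosing, reporter mRNA quantified by RT-PCR, 6-FAM labelling and capillary electrophoresis; gain of signal fitted against DMSO.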

[5] = molecular target: Estrogen receptor (Homo sapiens) (UniProt P03372); assay: ATG_ERa_TRANS: Attagene TRANS-FACTORIAL HepG2 Assay for human Estrogen Receptor alpha (ERa) (AID 2282970); conditions: HepG2 Attagene TRANS ERa GAL4 reporter, mRNA
Summary of the method: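 After 24 h of compound treatment, RNA from HepG2 cells bearing transfected GAL4-UAS reporter constructs is converted to cDNA, amplified and fluorescently labelled. Capillary electrophoresis resolves the ERa-linked reporter; DMSO serves as negative control.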

[6] = molecular target: X-box-binding protein 1 (Homo sapiens) (UniProt P17861); assay: ATG_Xbp1_CIS: Attagene CIS-FACTORIAL HepG2 Assay for human X-box Binding Protein 1 (XBP1) (AID 2282972; active = hit-call score of the fitted dose curve at least 0.9, where 1 is the maximum; inactive = score below 0.9); conditions: HepG2 XBP1 cis-element reporter, Attagene multiplex; actives raise or lower the signal
Summary of the method: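 Fluorescence-labelled cDNA fragments from reporter transcripts, separated by capillary electrophoresis, give the signal. Source: HepG2 cells transfected with promoter-driven reporter units, harvested 24 h post-dose. DMSO served as reference for bidirectional curve fitting.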

[7] = molecular target: Bile acid receptor (Homo sapiens) (UniProt Q96RI1); assay: ATG_FXR_TRANS: Attagene TRANS-FACTORIAL HepG2 Assay for Farnesoid X Receptor (FXR) (AID 2282979); conditions: HepG2 Attagene TRANS FXR-GAL4 reporter transcription;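 also: hits raise reporter mRNA above DMSO so AC50 marks FXR activation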
Summary of the method: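 Read-out: fluorescent reporter transcripts quantified by capillary electrophoresis after RT-PCR of total RNA. Source cells were HepG2 transiently carrying chimeric NR-GAL4 plus GAL4-UAS reporter units, dosed 24 h. Activity fitted upward relative to DMSO baseline.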

[8] = molecular target: Oxysterols receptor LXR-alpha (Homo sapiens) (UniProt Q13133); assay: ATG_LXRa_TRANS: Attagene TRANS-FACTORIAL HepG2 Assay for human Liver X Receptor alpha (LXRa) (AID 2282980); conditions: HepG2 Attagene TRANS reporter, LXRa transactivation
Summary of the method: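 Read-out: reporter transcript levels by RT-PCR plus capillary electrophoresis, fluorescence intensity. Transiently transfected HepG2, exogenous NR-GAL4 chimera, GAL4-UAS reporters; 24 h compound exposure. Activity = increase over DMSO negative control.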

[9] = molecular target: Hepatocyte nuclear factor 4-alpha (Homo sapiens) (UniProt P41235); assay: ATG_HNF4a_TRANS: Attagene TRANS-FACTORIAL HepG2 Assay for human Hepatocyte Nuclear Factor 4 alpha (HNF4a) (AID 2282982); conditions: HepG2 HNF4a transactivation reporter, mRNA readout
Summary of the method: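 HepG2 cells transiently transfected with HNF4a-Gal4 chimera and GAL4-UAS reporter units, dosed for 24 h. Reporter mRNA measured by RT-PCR, fluorescent primer extension and capillary electrophoresis; gain-of-signal fitted relative to DMSO.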

[10] = ATG_M_06_TRANS: Attagene TRANS-FACTORIAL HepG2 Assay for M06 Transcription Factor (Internal Marker) (AID 2282983); conditions: HepG2 Attagene TRANS M06 internal marker reporter
Summary of the method: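 After a 24 h chemical treatment of transfected HepG2, RNA underwent DNase I treatment, reverse transcription and reporter-specific PCR; labelled, HpaI-digested products were sized by capillary electrophoresis. Signal increase relative to DMSO defined activity.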

[11] = molecular target: Nuclear receptor subfamily 4 group A member 2 (Homo sapiens) (UniProt P43354); assay: ATG_NURR1_TRANS: Attagene TRANS-FACTORIAL HepG2 Assay for human Nuclear Receptor Related Protein 1 (NURR1) (AID 2282985); conditions: HepG2 Attagene TRANS reporter, mRNA readout
Summary of the method: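 HepG2 cells transiently transfected with NURR1-Gal4 chimera and GAL4-UAS reporter units; after 24 hr compound exposure, reporter mRNA quantified by RT-PCR and capillary electrophoresis; gain of signal fitted against DMSO.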

[12] = molecular target: Transcriptional activator Myb (Homo sapiens) (UniProt P10242); assay: ATG_Myb_CIS: Attagene CIS-FACTORIAL HepG2 Assay for human Myeloblastosis (Myb) Proto-Oncogene Transcription Factor (AID 2282986; active = hit-call score of the fitted dose curve at least 0.9, where 1 is the maximum; inactive = score below 0.9); conditions: HepG2 Attagene CIS-FACTORIAL Myb reporter transcription; actives raise or lower the signal
Summary of the method: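 Transiently transfected HepG2 cells, treated 24 h. Reporter mRNA quantified by RT-PCR/capillary electrophoresis; bidirectional fit relative to DMSO.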

[13] = ATG_GAL4_TRANS: Attagene TRANS-FACTORIAL HepG2 Assay for GAL4 (Internal Marker) (AID 2282976); conditions: HepG2 Attagene TRANS GAL4 internal marker reporter
Summary of the method: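 RT-PCR/capillary electrophoresis readout of reporter mRNA. HepG2, transient MRTU transfection (GAL4-UAS reporters), 24 h compound exposure. Background-control endpoint, positive direction vs DMSO baseline.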

[14] = molecular target: Glucocorticoid receptor (Homo sapiens) (UniProt P04150); assay: ATG_GR_TRANS: Attagene TRANS-FACTORIAL HepG2 Assay for human Glucocorticoid Receptor (GR) (AID 2282978); conditions: HepG2 Attagene TRANS GR reporter, mRNA transcription;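 also: activators score as hits since higher reporter transcript over DMSO is fitted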
Summary of the method: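 Reporter transcript levels, detected by fluorescence after RT-PCR and capillary electrophoresis, served as the endpoint. HepG2 cells bearing transfected GAL4-UAS reporters responsive to NR-GAL4 chimeras were incubated with compound 24 h; DMSO defined baseline.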

[15] = ATG_M_19_TRANS: Attagene TRANS-FACTORIAL HepG2 Assay for M19 Transcription Factor (Internal Marker) (AID 2282974); conditions: HepG2 Attagene TRANS-FACTORIAL M19 internal marker reporter
Summary of the method: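 Reporter mRNA induction was measured in transfected HepG2 cells 24 h after dosing. Endpoint fitted upward relative to DMSO and serves as a background control within the multiplexed TRANS panel.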

[16] = molecular target: Oxysterols receptor LXR-beta (Homo sapiens) (UniProt P55055); assay: ATG_LXRb_TRANS: Attagene TRANS-FACTORIAL HepG2 Assay for human Liver X Receptor beta (LXRb) (AID 2282981); conditions: HepG2 Attagene TRANS GAL4-LXRb reporter, mRNA
Summary of the method: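 HepG2 cells transiently transfected with GAL4-UAS reporter units for chimeric NR-Gal4 proteins, dosed for 24 h. Reporter transcripts measured by RT-PCR and capillary electrophoresis; gain-of-signal fitting relative to DMSO.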

[17] = molecular target: Steroid hormone receptor ERR1 (Homo sapiens) (UniProt P11474); assay: ATG_ERRa_TRANS: Attagene TRANS-FACTORIAL HepG2 Assay for human Estrogen-Related Receptor alpha (ERRa) (AID 2282971); conditions: HepG2 Attagene TRANS reporter, ERRa transactivation
Summary of the method: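 Transfected HepG2, 24 h dosing, ERRa-Gal4 chimera driving GAL4-UAS reporter. Readout: reporter mRNA via RT-PCR plus capillary electrophoresis (fluorescence). Positive direction vs DMSO control.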

Measured: outcome

Sequence of Nuclear receptor subfamily 1 group I member 3 (Homo sapiens) (Q14994 whole entry, looked up, the tested form may be a part): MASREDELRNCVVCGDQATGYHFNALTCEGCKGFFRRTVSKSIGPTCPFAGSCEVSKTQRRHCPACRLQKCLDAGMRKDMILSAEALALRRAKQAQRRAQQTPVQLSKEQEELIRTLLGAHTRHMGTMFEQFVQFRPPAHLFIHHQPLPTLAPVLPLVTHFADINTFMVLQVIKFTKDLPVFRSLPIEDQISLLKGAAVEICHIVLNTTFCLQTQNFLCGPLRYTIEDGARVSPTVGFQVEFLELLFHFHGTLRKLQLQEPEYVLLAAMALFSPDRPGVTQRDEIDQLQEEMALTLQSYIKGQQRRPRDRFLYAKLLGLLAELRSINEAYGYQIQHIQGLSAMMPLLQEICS
Sequence of Oxysterols receptor LXR-beta (Homo sapiens) (P55055 whole entry, looked up, the tested form may be a part): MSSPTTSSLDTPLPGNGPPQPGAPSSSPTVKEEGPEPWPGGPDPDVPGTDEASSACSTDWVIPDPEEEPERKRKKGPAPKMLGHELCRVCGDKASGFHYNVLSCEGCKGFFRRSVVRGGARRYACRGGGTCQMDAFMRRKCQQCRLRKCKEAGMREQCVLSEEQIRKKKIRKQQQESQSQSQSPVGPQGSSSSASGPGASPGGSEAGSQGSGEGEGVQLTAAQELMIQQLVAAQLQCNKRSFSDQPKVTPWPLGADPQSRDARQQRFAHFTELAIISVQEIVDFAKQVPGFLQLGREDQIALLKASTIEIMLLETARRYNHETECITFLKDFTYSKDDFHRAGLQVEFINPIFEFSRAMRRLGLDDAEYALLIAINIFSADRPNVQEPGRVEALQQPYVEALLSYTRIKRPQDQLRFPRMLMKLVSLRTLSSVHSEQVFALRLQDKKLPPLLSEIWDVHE
Sequence of Nuclear receptor subfamily 4 group A member 2 (Homo sapiens) (P43354 whole entry, looked up, the tested form may be a part): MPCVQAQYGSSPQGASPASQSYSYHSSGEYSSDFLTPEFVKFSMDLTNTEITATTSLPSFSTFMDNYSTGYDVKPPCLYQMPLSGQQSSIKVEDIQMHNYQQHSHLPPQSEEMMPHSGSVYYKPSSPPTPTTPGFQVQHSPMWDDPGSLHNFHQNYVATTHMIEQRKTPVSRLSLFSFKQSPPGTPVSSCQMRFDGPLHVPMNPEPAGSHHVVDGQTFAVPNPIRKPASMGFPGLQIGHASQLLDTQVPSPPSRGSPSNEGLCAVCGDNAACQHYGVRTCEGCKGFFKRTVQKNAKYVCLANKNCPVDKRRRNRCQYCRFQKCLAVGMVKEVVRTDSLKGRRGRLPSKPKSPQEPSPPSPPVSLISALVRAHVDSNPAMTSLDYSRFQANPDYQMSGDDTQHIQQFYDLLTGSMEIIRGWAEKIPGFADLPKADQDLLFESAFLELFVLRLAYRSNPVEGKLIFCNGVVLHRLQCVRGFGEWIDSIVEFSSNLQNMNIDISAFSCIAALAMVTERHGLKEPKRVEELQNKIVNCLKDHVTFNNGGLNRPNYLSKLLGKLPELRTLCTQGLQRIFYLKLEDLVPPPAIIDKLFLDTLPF
Sequence of Glucocorticoid receptor (Homo sapiens) (P04150 whole entry, looked up, the tested form may be a part): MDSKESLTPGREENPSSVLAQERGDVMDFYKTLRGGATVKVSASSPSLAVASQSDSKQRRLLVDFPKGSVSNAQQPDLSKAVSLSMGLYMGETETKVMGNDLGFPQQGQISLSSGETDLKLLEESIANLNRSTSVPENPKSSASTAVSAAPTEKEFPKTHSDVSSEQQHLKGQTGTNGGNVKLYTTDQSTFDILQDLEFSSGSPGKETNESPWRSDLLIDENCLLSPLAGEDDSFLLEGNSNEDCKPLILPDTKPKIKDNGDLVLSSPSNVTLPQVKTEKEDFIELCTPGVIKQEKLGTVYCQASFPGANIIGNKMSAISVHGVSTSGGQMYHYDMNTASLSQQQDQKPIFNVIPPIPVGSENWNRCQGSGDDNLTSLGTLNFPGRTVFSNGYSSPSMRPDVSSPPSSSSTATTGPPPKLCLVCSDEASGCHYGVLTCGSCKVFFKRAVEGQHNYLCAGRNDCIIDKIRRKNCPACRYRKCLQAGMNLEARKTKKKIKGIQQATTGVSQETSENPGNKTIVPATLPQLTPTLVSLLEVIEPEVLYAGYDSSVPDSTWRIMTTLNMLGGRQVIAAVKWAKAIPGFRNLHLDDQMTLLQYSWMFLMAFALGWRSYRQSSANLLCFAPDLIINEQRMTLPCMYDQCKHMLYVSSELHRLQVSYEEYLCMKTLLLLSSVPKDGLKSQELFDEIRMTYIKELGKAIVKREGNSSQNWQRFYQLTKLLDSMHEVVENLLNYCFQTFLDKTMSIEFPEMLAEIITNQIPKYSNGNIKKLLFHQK
Sequence of Hepatocyte nuclear factor 4-alpha (Homo sapiens) (P41235 whole entry, looked up, the tested form may be a part): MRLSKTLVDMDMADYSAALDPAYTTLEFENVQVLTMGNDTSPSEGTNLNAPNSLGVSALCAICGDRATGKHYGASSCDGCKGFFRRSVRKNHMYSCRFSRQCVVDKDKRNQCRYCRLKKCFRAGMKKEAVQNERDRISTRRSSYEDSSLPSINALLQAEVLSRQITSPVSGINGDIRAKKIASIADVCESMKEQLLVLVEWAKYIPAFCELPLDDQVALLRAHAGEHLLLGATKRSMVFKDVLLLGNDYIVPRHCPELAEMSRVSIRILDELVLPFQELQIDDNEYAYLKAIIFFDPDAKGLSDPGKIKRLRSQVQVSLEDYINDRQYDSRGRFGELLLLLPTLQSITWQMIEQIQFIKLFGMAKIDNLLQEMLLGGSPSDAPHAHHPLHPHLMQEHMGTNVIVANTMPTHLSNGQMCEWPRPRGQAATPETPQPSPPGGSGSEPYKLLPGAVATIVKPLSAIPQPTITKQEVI
Sequence of Transcriptional activator Myb (Homo sapiens) (P10242 whole entry, looked up): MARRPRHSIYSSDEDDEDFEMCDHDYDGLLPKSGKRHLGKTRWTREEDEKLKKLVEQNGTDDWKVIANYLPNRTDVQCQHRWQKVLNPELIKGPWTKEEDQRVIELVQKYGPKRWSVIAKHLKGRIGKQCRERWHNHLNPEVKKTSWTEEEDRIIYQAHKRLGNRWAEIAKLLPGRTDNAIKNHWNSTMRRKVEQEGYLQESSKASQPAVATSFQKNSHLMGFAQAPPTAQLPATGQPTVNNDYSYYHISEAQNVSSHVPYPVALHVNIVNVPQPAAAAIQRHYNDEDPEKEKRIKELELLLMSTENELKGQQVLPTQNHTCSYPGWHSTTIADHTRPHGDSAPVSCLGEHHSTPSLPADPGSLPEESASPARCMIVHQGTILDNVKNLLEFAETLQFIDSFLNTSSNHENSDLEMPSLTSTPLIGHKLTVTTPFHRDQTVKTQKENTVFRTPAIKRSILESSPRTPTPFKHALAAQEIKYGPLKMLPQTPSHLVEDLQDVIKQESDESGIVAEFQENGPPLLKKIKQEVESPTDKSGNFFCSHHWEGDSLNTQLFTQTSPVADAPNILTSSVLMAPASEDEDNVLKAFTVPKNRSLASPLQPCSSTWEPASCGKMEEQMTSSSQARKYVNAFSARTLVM
Sequence of X-box-binding protein 1 (Homo sapiens) (P17861 whole entry, looked up, the tested form may be a part): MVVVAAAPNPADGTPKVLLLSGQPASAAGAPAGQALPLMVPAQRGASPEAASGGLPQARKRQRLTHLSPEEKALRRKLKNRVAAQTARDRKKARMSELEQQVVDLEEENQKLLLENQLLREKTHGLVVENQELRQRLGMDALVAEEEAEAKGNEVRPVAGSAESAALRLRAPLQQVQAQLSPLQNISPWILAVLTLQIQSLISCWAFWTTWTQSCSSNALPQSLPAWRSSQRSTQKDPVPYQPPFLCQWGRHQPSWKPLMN
Sequence of Estrogen receptor (Homo sapiens) (P03372 whole entry, looked up, the tested form may be a part): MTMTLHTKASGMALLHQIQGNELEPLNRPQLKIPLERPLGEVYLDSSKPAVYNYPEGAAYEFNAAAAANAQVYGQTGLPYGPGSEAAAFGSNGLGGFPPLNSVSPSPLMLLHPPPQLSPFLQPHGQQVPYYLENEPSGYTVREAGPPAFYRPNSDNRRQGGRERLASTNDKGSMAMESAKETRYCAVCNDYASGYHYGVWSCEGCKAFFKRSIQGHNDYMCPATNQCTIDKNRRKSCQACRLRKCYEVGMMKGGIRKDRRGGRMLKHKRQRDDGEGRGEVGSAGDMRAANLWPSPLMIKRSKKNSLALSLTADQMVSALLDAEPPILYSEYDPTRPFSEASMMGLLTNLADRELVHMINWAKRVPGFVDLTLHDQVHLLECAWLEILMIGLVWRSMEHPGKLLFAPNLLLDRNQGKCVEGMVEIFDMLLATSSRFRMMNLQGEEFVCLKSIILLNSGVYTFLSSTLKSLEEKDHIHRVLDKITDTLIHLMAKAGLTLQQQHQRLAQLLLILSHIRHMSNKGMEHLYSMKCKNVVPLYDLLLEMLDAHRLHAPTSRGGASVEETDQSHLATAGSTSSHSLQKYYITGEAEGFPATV
Sequence of Bile acid receptor (Homo sapiens) (Q96RI1 whole entry, looked up, the tested form may be a part): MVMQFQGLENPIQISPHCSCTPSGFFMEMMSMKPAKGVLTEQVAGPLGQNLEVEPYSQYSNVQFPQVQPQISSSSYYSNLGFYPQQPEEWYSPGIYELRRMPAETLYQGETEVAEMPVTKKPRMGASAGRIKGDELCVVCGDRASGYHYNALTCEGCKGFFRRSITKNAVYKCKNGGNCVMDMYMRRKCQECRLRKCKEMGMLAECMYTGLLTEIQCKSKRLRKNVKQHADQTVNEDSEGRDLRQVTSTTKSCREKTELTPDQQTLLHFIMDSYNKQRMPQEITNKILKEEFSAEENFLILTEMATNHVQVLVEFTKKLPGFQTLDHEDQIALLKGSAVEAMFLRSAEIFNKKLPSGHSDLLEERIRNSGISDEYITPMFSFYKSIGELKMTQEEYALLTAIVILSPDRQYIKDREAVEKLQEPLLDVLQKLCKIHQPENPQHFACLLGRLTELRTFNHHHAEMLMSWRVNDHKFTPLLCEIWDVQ

Cc1noc(NS(=O)(=O)c2ccc(N)cc2)c1C
not listed: [13] | [14] | [15] | [16] | [17]
inactive: all other assays above

CC(C)CCCCCOC(=O)CS
not listed: [5] | [7] | [8] | [12] | [15] | [16] | [17]
inactive: all other assays above

CCOC(=O)CC(=O)c1ccccc1
not listed: [5] | [7] | [8] | [9] | [10] | [11] | [17]
inactive: all other assays above

C=C(C)C(=O)OCCOC(=O)C(=C)C
not listed: [4] | [7] | [8] | [11] | [15] | [16]
inactive: all other assays above

CCC(C)(O)CCCC(C)C (centres undefined)
not listed: [8] | [9] | [10] | [14] | [17]
inactive: all other assays above

Nc1nc(N)nc(-c2ccccc2)n1
not listed: [7] | [13] | [17]
inactive: all other assays above
